G9a block: qHTS Assay for Inhibitors of Histone Lysine Methyltransferase G9a. Histone-lysine N-methyltransferase EHMT2 (Homo sapiens), Q96KQ7. G9a H3K9 monomethylation, AlphaScreen, 2 h. Potency, µM (top dose mostly 102 µM), hits mostly inhibitors. 8.8% of 350,000 active; further: nearly all actives have a fitted effect of over 75% in size
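Step 1: enzyme (final 20 nM) with compound, 15 min RT. Step 2: substrate peptide 500 nM and SAM 20 uM, 2 h RT. Step 3: anti-H3K9me1 antibody and AlphaScreen beads, 10 min, then plate read.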
JMJD2A Tudor: qHTS Assay for Inhibitors of JMJD2A-Tudor Domain | AID 504339, 2011 | 4.4% of 390,000 active | AlphaScreen JMJD2A-Tudor / H3K4me3 peptide binding | Potency, µM (top dose mostly 114 µM), actives largely listed as inhibitors | Lysine-specific demethylase 4A (Homo sapiens), O75164; further: nearly all actives have a fitted effect of over 50% in size
BAZ2B block: qHTS Assay for Inhibitors of BAZ2B; Potency, µM (series often up to 114 µM), most hits filed as inhibitors; 4.4% of 360,000 active; AlphaScreen BAZ2B-H3K14Ac peptide displacement; AID 504333, 2011; Bromodomain adjacent to zinc finger domain protein 2B (Homo sapiens), Q9UIF8; further: nearly all actives have a fitted effect of over 60% in size
Target sequence (Q9UIF8 whole entry, looked up, the tested form may be a part): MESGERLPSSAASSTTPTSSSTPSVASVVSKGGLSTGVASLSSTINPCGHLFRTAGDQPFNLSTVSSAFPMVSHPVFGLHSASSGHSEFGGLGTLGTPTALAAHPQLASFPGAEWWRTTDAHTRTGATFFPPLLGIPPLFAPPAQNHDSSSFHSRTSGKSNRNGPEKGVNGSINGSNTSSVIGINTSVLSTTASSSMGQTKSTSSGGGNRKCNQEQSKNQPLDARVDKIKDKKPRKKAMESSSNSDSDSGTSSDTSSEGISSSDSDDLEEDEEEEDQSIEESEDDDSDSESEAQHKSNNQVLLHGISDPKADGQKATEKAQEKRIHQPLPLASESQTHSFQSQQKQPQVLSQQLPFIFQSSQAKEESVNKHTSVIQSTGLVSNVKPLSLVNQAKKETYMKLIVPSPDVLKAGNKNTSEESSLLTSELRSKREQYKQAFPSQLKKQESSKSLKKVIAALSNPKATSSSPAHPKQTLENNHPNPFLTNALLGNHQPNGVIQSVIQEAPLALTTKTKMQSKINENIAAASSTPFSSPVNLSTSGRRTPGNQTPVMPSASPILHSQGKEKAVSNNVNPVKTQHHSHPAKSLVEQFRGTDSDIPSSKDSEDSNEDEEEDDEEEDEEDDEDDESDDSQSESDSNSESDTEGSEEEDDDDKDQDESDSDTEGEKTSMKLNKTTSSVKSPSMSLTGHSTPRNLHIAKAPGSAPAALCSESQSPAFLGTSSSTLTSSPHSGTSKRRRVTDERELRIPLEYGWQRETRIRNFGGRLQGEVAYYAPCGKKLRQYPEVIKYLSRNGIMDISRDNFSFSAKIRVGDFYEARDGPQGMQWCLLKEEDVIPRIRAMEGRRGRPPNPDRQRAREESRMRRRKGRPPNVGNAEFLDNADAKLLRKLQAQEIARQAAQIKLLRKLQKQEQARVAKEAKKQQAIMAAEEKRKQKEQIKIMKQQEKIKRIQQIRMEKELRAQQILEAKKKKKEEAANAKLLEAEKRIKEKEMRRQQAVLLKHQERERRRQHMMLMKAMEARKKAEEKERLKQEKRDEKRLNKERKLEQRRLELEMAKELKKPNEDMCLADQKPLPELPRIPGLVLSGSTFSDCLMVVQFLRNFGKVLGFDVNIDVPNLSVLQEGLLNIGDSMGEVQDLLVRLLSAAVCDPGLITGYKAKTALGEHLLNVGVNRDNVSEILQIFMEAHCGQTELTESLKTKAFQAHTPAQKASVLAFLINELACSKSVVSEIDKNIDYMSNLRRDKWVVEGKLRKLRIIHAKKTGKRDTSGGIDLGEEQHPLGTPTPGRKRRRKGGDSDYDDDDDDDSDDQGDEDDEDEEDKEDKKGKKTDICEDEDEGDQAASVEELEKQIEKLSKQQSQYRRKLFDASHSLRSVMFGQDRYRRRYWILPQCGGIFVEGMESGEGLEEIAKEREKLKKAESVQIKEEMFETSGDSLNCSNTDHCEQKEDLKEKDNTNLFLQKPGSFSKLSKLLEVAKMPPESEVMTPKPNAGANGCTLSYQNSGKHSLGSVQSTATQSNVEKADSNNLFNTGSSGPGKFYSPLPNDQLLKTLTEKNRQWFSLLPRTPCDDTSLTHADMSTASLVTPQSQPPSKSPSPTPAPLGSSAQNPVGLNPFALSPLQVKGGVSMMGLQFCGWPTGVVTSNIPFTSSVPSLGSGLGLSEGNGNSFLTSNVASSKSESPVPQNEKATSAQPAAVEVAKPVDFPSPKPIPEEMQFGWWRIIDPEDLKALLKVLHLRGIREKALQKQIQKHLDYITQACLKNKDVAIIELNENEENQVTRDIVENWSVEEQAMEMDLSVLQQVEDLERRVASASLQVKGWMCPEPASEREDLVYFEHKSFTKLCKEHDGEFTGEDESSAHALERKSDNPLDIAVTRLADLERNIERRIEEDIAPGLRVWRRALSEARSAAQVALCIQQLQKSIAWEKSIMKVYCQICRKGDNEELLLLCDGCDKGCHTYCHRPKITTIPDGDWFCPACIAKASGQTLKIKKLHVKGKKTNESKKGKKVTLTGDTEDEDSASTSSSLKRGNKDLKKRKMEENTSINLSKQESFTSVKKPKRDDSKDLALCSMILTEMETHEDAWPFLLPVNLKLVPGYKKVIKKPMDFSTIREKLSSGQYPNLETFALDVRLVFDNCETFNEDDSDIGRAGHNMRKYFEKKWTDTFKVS
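Multi-concentration screen (max 110 uM) measuring displacement of acetylated histone H3 peptide from BAZ2B by AlphaScreen, using 50 nM protein, 50 nM peptide and 10 ug/mL streptavidin donor plus Ni-chelate acceptor beads.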
Sfp PPTase inh: qHTS Assay for Inhibitors of Bacillus subtilis Sfp phosphopantetheinyl transferase (PPTase) | 4'-phosphopantetheinyl transferase ffp (Bacillus subtilis), Q9F4F7 | Biochemical Sfp PPTase activity, qHTS | Potency, µM, most hits filed as inhibitors | 3.5% of 310,000 active | AID 1490, 2009;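 further: the enzyme is Sfp with the accession as filed and its product quenches rhodamine fluorescence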
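Fluorescence-quenching assay: 15 nM Sfp-PPTase preincubated 15 min at room temperature with compound, then 5 uM rhodamine-CoA and 12.5 uM BHQ-2-labelled YbbR peptide added. Fluorescence (ex 525/em 598 nm) read at start and after 30 min; difference gives rate.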
L3MBTL1 block: qHTS Assay for the Inhibitors of L3MBTL1 | AlphaScreen L3MBTL1–H3K9me1 peptide binding | Potency, µM (top dose mostly 57.1 µM), most hits filed as inhibitors | 0.66% of 230,000 active | AID 485360, 2010; further: nearly all actives have a fitted effect of over 60% in size
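AlphaScreen proximity signal between nickel-chelate acceptor and streptavidin donor beads (final 10 ug/mL) reports binding of 50 nM L3MBTL1 to 75 nM biotin-H3 K9me1 peptide; complex incubated with compounds 30 min at room temperature; cefsulodin titration as control.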
HP1b chromo inh: HTS for Inhibitors of HP1-beta Chromodomain Interactions with Methylated Histone Tails; Chromobox protein homolog 1 (Homo sapiens), P83916; AlphaScreen HP1-beta / biotin-H3K9me3 peptide binding; Potency, µM (titrated, usually from 114 µM), most hits filed as inhibitors; 0.56% of 390,000 active; further: nearly all actives have a fitted effect of over 70% in size
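AlphaScreen: HP1-beta (50 nM) preformed 30 min with biotin-H3(1-18)K9me3 peptide (50 nM) in PBS pH 7.4, 0.01% Tween-20. Compound added for 30 min at RT, then streptavidin donor/nickel chelate acceptor beads (10 ug/mL) for 30 min.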
A number is an active result; . = inactive; ? = inconclusive; / = not tested or not shown; [ ] = dose if it differs, or a comment. An excerpt weighted towards active compounds, which were near 12% of everything screened. The call rests on the fitted dose curve; in most records, active means well fitted curve in the direction sought with a large enough effect; inconclusive means small, poorly fitted or top-dose-only effect, or another doubt; inactive means no such curve, though single readings can be large; an effect the other way counts as inactive or inconclusive.

SMILES	G9a block	JMJD2A Tudor	BAZ2B block	Sfp PPTase inh	L3MBTL1 block	HP1b chromo inh
CCC(CC)=NNc1ccc([N+](=O)[O-])cc1[N+](=O)[O-]	.	.	?	.	.	.
O=C(O)c1ccc(N/N=C/C2=Cc3ccccc3OC2)cc1	50.1µM	.[11.4 µM]	.	.	.	.
CC1(C)C(=O)Nc2ccccc2N1C(=O)COC(=O)c1ccc(NC(N)=O)cc1	35µM	.	.	/	.	.
CCOC(=O)C(C)N1C(=O)S/C(=C/c2cc(C)n(-c3ccncc3)c2C)C1=O (centres undefined)	50µM	?	?	.	.	.
Cc1cc(NC(=O)CN2C(=O)NC3(CCCCC3)C2=O)ccc1N1CCCC1	8.9µM	.	.	/	.	.
Cc1ccc(CNC(=O)CCC2CCCN(Cc3cccc4cccnc34)C2)o1 (centres undefined)	39.8µM	.	?	.	.	.
Nc1nc(CN2CCCCCC2)nc(Nc2ccccc2)n1	?	20µM	10µM	.	28µM	.
C#CCOc1ccc(-c2nnc(Nc3cccc(C)c3)c3ccccc23)cc1	.	.	.	/	/	.
COc1ccc(C2=Nn3c(nnc3-c3cc(OC)cc(OC)c3)SC2)cc1	/	.	/	.	/	/
Cc1ccc(CNc2ccc(N3CCOCC3)c(C(=O)O)c2)s1	.[12.7 µM]	.	.	.	/	.
O=C(Nc1ccccc1)C(Cl)C(=O)c1ccccc1 (centres undefined)	.[0.501 µM]	.	.	14.1µM	.[2.29 µM]	.
O=C(Nc1ccc(S(=O)(=O)Nc2ncccn2)cc1)C1=COCCO1	31.6µM	.	.	/	.	.
CCC1CN(C(=O)N2CCC(C(=O)N3CCN(c4ccccc4F)CC3)CC2)c2ccccc2O1 (centres undefined)	.	.	?	/	/	.
O=C(NCc1cccc(F)c1)C1CCCN(C(=O)N2CCOc3ccccc32)C1 (centres undefined)	.	.	.	/	/	.
CCOC(=O)C1CCN(CCC(=O)Nc2ccccc2OC)CC1	?	.	.	/	/	.
O=C(NCc1ccco1)c1csc(Nc2ccccc2Cl)n1	32µM	.	?	28µM	.	.
CCN(CC)CCN1C(=O)C(O)=C(C(=O)c2sc(C)nc2C)C1c1cccnc1 (centres undefined)	.[12.7 µM]	.	.	.	.	.
N#Cc1cnn(-c2ccccc2)c1N	.	.	/	.	.	.
C=C(C)Cn1c(SCC(=O)Nc2cccc(C)c2)nc2sc3c(c2c1=O)CCCC3	.	.	.	/	/	.
Cc1ccc2nc(N(CCCN(C)C)C(=O)c3ccc4ncsc4c3)sc2c1	14µM	40µM	?	40µM	/	.
Cc1cc(C)n(CC(=O)O)c(=O)c1[N+](=O)[O-]	45µM	.	.	.	/	.
Cc1ccc(C(=O)N/C(=C/c2ccco2)C(=O)N2CCCCC2)cc1	50µM	.	.	.	/	.
Cc1ccc(C2CC(=O)Oc3c(C(C)C)ccc(C)c32)cc1 (centres undefined)	.	/	/	.	/	/
Cc1nn(C(=O)c2cccc(F)c2)c(C)c1S(=O)(=O)N1CCCCCC1	.	.	.	/	/	.
O=c1cc(-c2ccc3c(c2)OCO3)oc2ccccc12	.	.	.	.	.	.
COc1cc(NC(=O)C2CCN(S(=O)(=O)c3ccc4c(c3)oc(=O)n4C)CC2)cc(OC)c1	.	.	.	/	/	.
O=C(CN(Cc1cccs1)C(=O)c1csnn1)NC1CCCC1	.	79µM	.	.	.	?

Screening data: PubChem, National Center for Advancing Translational Sciences (NCATS)
